Screens: PubChem BioAssay, National Center for Advancing Translational Sciences (NCATS)
D1 potentiator: Potentiators of Human D1 Dopamine Receptor: qHTS; potentiation, % at 10 µM; actives 0.036% (n = 360,000); AID 504651, 2011; HEK293 TREx D1 cells, calcium flux, dopamine EC20 potentiation; in the data active = potentiation above about 30%
Target sequence (P21728 whole entry, looked up): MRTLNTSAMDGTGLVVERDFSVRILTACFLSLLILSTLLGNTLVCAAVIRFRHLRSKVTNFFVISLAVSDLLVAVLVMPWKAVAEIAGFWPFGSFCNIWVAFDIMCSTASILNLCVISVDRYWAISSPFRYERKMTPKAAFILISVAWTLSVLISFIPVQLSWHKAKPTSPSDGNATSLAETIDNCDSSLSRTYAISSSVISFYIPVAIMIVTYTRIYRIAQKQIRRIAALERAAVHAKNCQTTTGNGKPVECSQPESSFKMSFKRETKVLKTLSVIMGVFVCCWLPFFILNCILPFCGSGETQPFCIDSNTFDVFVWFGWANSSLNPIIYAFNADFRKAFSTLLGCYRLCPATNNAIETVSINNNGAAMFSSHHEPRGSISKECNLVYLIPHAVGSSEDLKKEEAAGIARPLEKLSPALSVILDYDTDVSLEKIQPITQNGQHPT
D1 antagonist: Antagonist of Human D 1 Dopamine Receptor: qHTS; D(1A) dopamine receptor (Homo sapiens), P21728; HEK293 TREx D1 cells, calcium flux, dopamine EC80; stronger effect = lower value; activity change, negative = inhibition, % at 10 µM; actives 3.2% (n = 360,000); AID 504652, 2011; in the data active = activity change below about -30%
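Inducible Hek293 Trex D1 cells (tetracycline, overnight, 30 C). Calcium dye 30–90 min RT. Antagonist mode: EC80 dopamine added after 180 s compound read.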
D1 ag: Allosteric Agonists of the Human D1 Dopamine Receptor: qHTS | activation, % at 2 µM | D(1A) dopamine receptor (Homo sapiens), P21728 | actives 1% (n = 360,000) | HEK293 T-REx D1 cells, calcium flux, agonist mode; in the data active = activation above about 30%
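Agonism was scored from calcium flux recorded over 180 s (1 read/s) after pintool compound addition, following a 10-cycle baseline. Cells were inducible force-coupled HEK293 TREx D1, plated overnight at 30 C and loaded with no-wash calcium dye.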
TRPV1 ag: HTS Assay for Compounds that Act as Agonists of the Vanilloid Receptor 1; Transient receptor potential cation channel subfamily V member 1 (Homo sapiens), Q8NER1; TRPV1-expressing cells, Fluo-8 calcium influx, agonist mode; activation, % at 8.33 µM; actives 0.19% (n = 320,000); AID 540275, 2011; in the data active = activation above about 80%
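Cells expressing TRPV1 were dye-loaded with Fluo-8 and read kinetically: 10 s baseline, 3 min after compound (agonist portion), then 2 min after EC20 capsaicin (allosteric enhancer portion). Calcium-bound dye fluorescence at 480/520 nm.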
TRPV1 PAM: HTS Assay for Compounds that Act as Potentiators of the Vanilloid Receptor 1; TRPV1-expressing cells, Fluo-8 calcium influx, capsaicin EC20 potentiation; actives 0.02% (n = 320,000); potentiation, % at 8.33 µM; Transient receptor potential cation channel subfamily V member 1 (Homo sapiens), Q8NER1; in the data active = potentiation above about 80%
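TRPV1-expressing cells were cultured overnight at 35.5C and loaded with Fluo-8 calcium dye for 40 to 90 min at room temperature. After a 10 s baseline, compound was added and calcium influx was read kinetically for 3 min (ex 480/em 520 nm).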
Large screens that a line does not name were inactive. This is a sample that favours compounds with a hit; in the whole collection about 4.2% have one here.

COC(=O)c1cc2oc(C)cc2n1Cc1ccc(Br)cc1F	none (no result: TRPV1 ag, TRPV1 PAM)
CCc1ccc(NC(=O)CC2C(=O)N(c3cccc(C)c3)C(=O)N2Cc2cccs2)cc1 (stereo not given)	D1 antagonist -38 (no result: TRPV1 ag, TRPV1 PAM)
O=S(=O)(NCCC1=CCCCC1)c1ccc(Br)cc1	D1 antagonist -30
Cc1cc(/C=N/NC(=O)CC#N)c(C)n1-c1ccc([N+](=O)[O-])cc1	D1 antagonist -37
Fc1ccc2[nH]c3c(N4CCc5ccccc5C4)ncnc3c2c1	D1 antagonist -35 (no result: TRPV1 ag, TRPV1 PAM)
Cc1noc(C)c1COC(=O)c1cnc(Cl)c(Cl)c1	D1 antagonist -42
C=CCN1C(=O)/C(=C2/Sc3ccc(OC)cc3N2C)SC1=Nc1ccccc1	none
CC(=O)N1CCCc2cc(S(=O)(=O)N3CCCC(C(=O)Nc4ccccc4C)C3)ccc21 (stereo not given)	D1 antagonist -37
CN1CCc2c(sc3c2C(=O)NC(c2ccc(OC(=O)c4ccc(Cl)cc4)cc2)N3)C1 (stereo not given)	D1 ag 145 (no result: TRPV1 ag, TRPV1 PAM)
CCOC(=O)Cn1c(=O)oc2cc(S(=O)(=O)N3CCN(c4ccc(Cl)cc4)CC3)ccc21	none (no result: TRPV1 ag, TRPV1 PAM)
Cc1cc(C)cc(NC(=O)C(=O)NCC(c2cccnc2)N2CCc3ccccc32)c1 (stereo not given)	none (no result: TRPV1 ag, TRPV1 PAM)
Cc1ccc(Cn2c(CNS(=O)(=O)c3c(C)cc(C)cc3C)nc3cccnc32)cc1	none (no result: TRPV1 ag, TRPV1 PAM)
Cc1ccc(NC(=O)CSc2nc(=O)n(CCN3CCOCC3)c3c2CCC3)c(C)c1	none (no result: D1 antagonist, TRPV1 ag, TRPV1 PAM)
CCOCCCn1cc(C(=O)c2cc(Br)ccc2O)cc(C#N)c1=O	D1 antagonist -36
O=C(c1cnn(-c2ccc(F)cc2)c1-n1cccc1)N1CCN(c2ccccc2)CC1	none (no result: TRPV1 ag, TRPV1 PAM)
O=C(NCCc1csc(-c2cccnc2)n1)c1cccc2ccccc12	none
Clc1ccc(Cc2nc(-c3ccncc3)no2)cc1	D1 antagonist -36.5
O=[N+]([O-])c1ccc(OC/C=C2\Oc3ccc([N+](=O)[O-])cc3C2N2CCOCC2)cc1 (stereo not given)	D1 antagonist -69
COc1cccc(N/C(=N/C(=S)Nc2ccc(C)cc2C)Nc2nc(C)cc(C)n2)c1	D1 antagonist -61
CNC(=O)CSc1nnc(-c2cnccn2)n1C	none
CCN(CC)S(=O)(=O)c1ccc(NCCCn2ccnc2)c([N+](=O)[O-])c1	none
CC(C)(C)c1ccc(C(=O)NNc2ccc(F)cc2F)cc1	TRPV1 ag inconclusive
CCOC(=O)Cc1csc(NC(=O)Cc2ccc(Cl)cc2)n1	none
CCN(CC)c1sc(S(=O)(=O)c2ccccc2)nc1S(=O)(=O)c1ccc(C)cc1	none (no result: TRPV1 ag, TRPV1 PAM)
CCOC(=O)C1=C(COC(=O)c2ncc(Cl)c(Cl)c2Cl)NC(=O)NC1C (stereo not given)	D1 antagonist -49, TRPV1 ag inconclusive
CCn1c2cc(C)sc2c2cnn(Cc3ccccc3F)c(=O)c21	none (no result: TRPV1 ag, TRPV1 PAM)
O=C1C(SCCO)=C(SCCO)C(=O)c2ccccc21	D1 antagonist -32
O=C(c1ccc(-c2ccccc2)cc1)N1CCN(C(=O)c2ccco2)CC1	D1 antagonist -37
Cc1oc(-c2ccccc2Cl)nc1CN1CCCCC1c1cccnc1 (stereo not given)	D1 antagonist -32
COC(=O)CN1C(C(=O)c2ccccc2)=C(OC(=O)c2ccccc2)c2ccccc2S1(=O)=O	none (no result: TRPV1 ag, TRPV1 PAM)
Fc1cccc(CNc2ncnc3ccc(-c4ccoc4)cc23)c1	none (no result: TRPV1 ag, TRPV1 PAM)
Cc1ccc(NC(=O)Nc2nnc(SCC(=O)N3CCC(C)CC3)s2)cc1	none (no result: D1 antagonist, TRPV1 ag, TRPV1 PAM)
Fc1c(F)c(C(F)(F)F)c(F)c(F)c1N/N=C\c1cccs1	D1 antagonist -34
COc1ccc(OCC(=O)Nc2ccc(S(=O)(=O)N3CCN(C)CC3)cc2)cc1	D1 antagonist -39
COc1ccc(OC)c(NC(=O)c2c(C)oc3ncnc(N4CCOCC4)c23)c1	none (no result: TRPV1 ag, TRPV1 PAM)
COc1ccc(NC(=O)CC2CCCC2)cc1OC	D1 antagonist -46, TRPV1 ag inconclusive
CCOc1ccc(CCNC(=O)c2cc3cccc4c3n2CCS4)cc1	none (no result: TRPV1 ag, TRPV1 PAM)
COc1cccc(C(=O)N2CCN(C(=O)C3COc4ccccc4O3)CC2)c1 (stereo not given)	D1 antagonist -32
COc1ccc(C(=O)Nc2nc3n(n2)C(c2ccc(Cl)cc2)C=C(c2ccccc2)N3)cc1OC (stereo not given)	D1 ag 39 (no result: TRPV1 ag, TRPV1 PAM)
CCOc1ccc(C(=O)C(CCC(CN(C)C)C(=O)c2ccc(OCC)cc2)CN(C)C)cc1 (stereo not given)	D1 ag 36
COc1ccc(CNCCC(c2ccc(OC(C)C)cc2)c2ccccc2OC)cc1OC (stereo not given)	none
O=Cc1c(NCc2ccccc2)c2ccccc2[nH]c1=O	none
O=C(Nc1ccc(Cl)c(Cl)c1)N1CCCCCC1	TRPV1 ag inconclusive
CCOC(=O)C1=C(O)/C(=C/c2cc(OC)c(OC)c(OC)c2)N=C1C	D1 antagonist -38
Cc1cccc(NC(=O)c2ccc(C(=O)c3ccccc3)cc2)n1	D1 antagonist -35, TRPV1 ag inconclusive
COc1ccc(-c2cc(C(F)(F)F)c(C#N)c(SCC(=O)Nc3ccccc3C#N)n2)cc1	D1 ag 60
CC(C)n1cc(/C=C2/NC(=O)N(c3cccc(Cl)c3)C2=O)c2ccccc21	D1 antagonist -53
COc1cc(NC(=O)NCCN2CCN(c3ccc(Cl)cc3)CC2)ccc1C	D1 ag 64
O=C(NCCn1ccc2ccccc21)c1cccc([N+](=O)[O-])c1	D1 antagonist -37
Cc1cccc2sc(N3CCN(C(=O)CS(=O)(=O)c4ccc(F)cc4)CC3)nc12	none (no result: D1 antagonist, TRPV1 ag, TRPV1 PAM)
CCS(=O)(=O)NCCc1csc(-c2ccccc2)n1	none
